What all share (conditions): mRNA level, 48 h; actives raise or lower the signal
Read-out in test [1]: 3-Hydroxy-3-Methylglutaryl-CoA Synthase 2 (HMGCS2), HMGCS2 (gene 3158)
The test can be described thus: LTEA_HepaRG_HMGCS2: Life Technologies and Expression Analysis (LTEA) Assay for 3-Hydroxy-3-Methylglutaryl-CoA Synthase 2 (HMGCS2) using HepaRG (AID 2283504). In outline: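 Human HepaRG cells in serum-free induction medium were exposed in duplicate for 48 h to 8-point half-log series from 100 uM top in 0.5% DMSO. HMGCS2 mRNA measured by TaqMan qRT-PCR, normalised to ACTB, GAPDH, POLR2A; bidirectional fit versus DMSO.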

Read-out in another test: HGF (gene 3082)
In words: LTEA_HepaRG_HGF: Life Technologies and Expression Analysis (LTEA) Assay for Hepatocyte Growth Facto (HGF) using HepaRG (AID 2283505). A digest of the protocol: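 Differentiated HepaRG cells in serum-free induction medium exposed 48 h in duplicate, 8 half-log concentrations from 100 uM in 0.5% DMSO. HGF mRNA by qRT-PCR, normalised to ACTB, GAPDH, POLR2A; bidirectional fitting.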

Read-out in test [2]: Insulin Like Growth Factor 1 (IGF1), IGF1 (gene 3479)
The test can be described thus: LTEA_HepaRG_IGF1: Life Technologies and Expression Analysis (LTEA) Assay for Insulin Like Growth Factor 1 (IGF1) using HepaRG (AID 2283506). A digest of the protocol:
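Endpoint: IGF1 mRNA change by qRT-PCR, housekeeping-normalized, fitted bidirectionally relative to 0.5% DMSO vehicle. Human HepaRG cells were treated 48 h in serum-free induction medium, eight half-log concentrations topping at 100 uM.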

Read-out in test [3]: Intercellular Adhesion Molecule 1 (ICAM1), ICAM1 (gene 3383)
In words: LTEA_HepaRG_ICAM1: Life Technologies and Expression Analysis (LTEA) Assay for Intercellular Adhesion Molecule 1 (ICAM1) using HepaRG (AID 2283507). In outline: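 Differentiated human HepaRG cells in serum-free induction medium exposed 48 h in duplicate to 8 half-log concentrations (top 100 uM, 0.5% DMSO). ICAM1 mRNA quantified by TaqMan qRT-PCR, normalized to ACTB, GAPDH and POLR2A; bidirectional fitting versus DMSO.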

Read-out in test [4]: Insulin-like growth factor-binding protein 1 (IGFBP1), IGFBP1 (gene 3484)
The test can be described thus: LTEA_HepaRG_IGFBP1: Life Technologies and Expression Analysis (LTEA) Assay for Insulin-like growth factor-binding protein 1 (IGFBP1) using HepaRG (AID 2283508). A digest of the protocol:
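HepaRG cells, plated 48 h then switched to serum-free induction medium, exposed in duplicate for 48 h to 8-point half-log series from 100 uM in 0.5% DMSO. mRNA measured by qRT-PCR, normalized to ACTB/GAPDH/POLR2A; bidirectional fit versus DMSO.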

Read-out in test [5]: Interleukin 6 (IL6), IL6 (gene 3569)
In words: LTEA_HepaRG_IL6: Life Technologies and Expression Analysis (LTEA) Assay for Interleukin 6 (IL6) using HepaRG (AID 2283509). A digest of the protocol: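 Changes in IL6 mRNA, up or down relative to 0.5% DMSO controls, were derived from concentration-response curves in human HepaRG cells treated for 48 h at up to 100 uM, with ACTB, GAPDH and POLR2A as normalizers.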

Read-out in test [6]: Interleukin 6 Receptor (IL6R), IL6R (gene 3570)
In words: LTEA_HepaRG_IL6R: Life Technologies and Expression Analysis (LTEA) Assay for Interleukin 6 Receptor (IL6R) using HepaRG (AID 2283510).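 As to AC50: TaqMan qRT-PCR signal normalized to ACTB GAPDH and POLR2A housekeeping genes.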 In outline: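 In this HepaRG screen, test chemicals act on cells for 48 h at up to 100 uM (eight half-log points, duplicate wells). IL6R expression is quantified by qRT-PCR after normalization to ACTB, GAPDH and POLR2A, with DMSO as baseline.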

Read-out in test [7]: Potassium channel subfamily K member 1 (KCNK1), KCNK1 (gene 3775)
In words: LTEA_HepaRG_KCNK1: Life Technologies and Expression Analysis (LTEA) Assay for Potassium channel subfamily K member 1 (KCNK1) using HepaRG (AID 2283511). A digest of the protocol:
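Human HepaRG cultures receive test chemicals for 48 h in 0.5% DMSO, top concentration 100 uM with half-log dilutions. Induction or suppression of KCNK1 mRNA relative to DMSO is derived by bidirectional fitting of qRT-PCR data.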

Read-out in test [8]: Keratin 19 (KRT19), KRT19 (gene 3880)
In words: LTEA_HepaRG_KRT19: Life Technologies and Expression Analysis (LTEA) Assay for Keratin 19 (KRT19) using HepaRG (AID 2283512). In outline:
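Differentiated HepaRG cells in serum-free induction medium, exposed 48 h in duplicate to 8 half-log concentrations up to 100 uM in 0.5% DMSO. KRT19 mRNA by qRT-PCR, normalized to ACTB, GAPDH, POLR2A; bidirectional fit vs DMSO.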

Read-out in test [9]: JUN Transcription Factor, JUN (gene 3725)
In words: LTEA_HepaRG_JUN: Life Technologies and Expression Analysis (LTEA) Assay for JUN Transcription Factor using HepaRG (AID 2283513). A digest of the protocol:
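Gene-expression endpoint: JUN mRNA (qRT-PCR, normalized to three reference genes) in HepaRG cultures treated 48 h with chemicals, duplicate wells, 100 uM maximum with half-log dilutions; bidirectional fitting relative to 0.5% DMSO.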

Activity calls are given as the source filed them. The calls were made as follows: active = hit-call score of the fitted dose curve at least 0.9, where 1 is the maximum; inactive = score below 0.9.

As for `[Cl-].[Cl-].[Hg+2]`, the result (in test [1]; in the test with HGF (gene 3082); in test [2]; in test [3]; in test [4]; in test [5]) was inactive. For the same compound, the result in [6], in [7] and in test [9] was inactive. Moreover, in test [8], the AC50 (as a rule, the midpoint of the concentration-response curve, whichever way the signal moves) is 29.3 µM (active).

With `CCC[CH2][Sn]([Cl])([CH2]CCC)[CH2]CCC`, the AC50 is 1.24 µM (active) in test [1]; 50 µM (active) with HGF (gene 3082); 4.72 µM (active) in test [2]; 2.29 µM (active) in test [4]; 2.73 µM (active) in [5]; 50 µM (active) in test [6]. The half-maximal activity concentration (AC50) is 2.85 µM (active) in [7], 0.297 µM (active) in test [8] and 3.32 µM (active) in [9]. Besides, in [3], the compound was called inactive.

Consider `CC(C)(C)OOC(C)(C)CCC(C)(C)OOC(C)(C)C`, for which the call (in [1]; with HGF (gene 3082); in test [2]; in test [3]; in test [4]; in test [5]) was inactive. For the same compound, the compound was classed as inactive in test [6], in test [7], in test [8] and in test [9].

As for `[O-][Cl+]O`, the outcome (in test [1]; with HGF (gene 3082); in test [2]; in test [3]; in test [4]; in [5]) was inactive. Moreover, the call in test [6], in [7], in test [8] and in test [9] was inactive.

With `CCCCC(CC)COC(=O)c1ccc(C(=O)OCC(CC)CCCC)c(C(=O)OCC(CC)CCCC)c1` (stereo not given), the call (in test [1]; with HGF (gene 3082); in [2]; in [3]; in test [4]; in test [5]) was inactive. Moreover, the compound was classed as inactive in test [6], in [7], in test [8] and in [9].

As to `Cc1ccc(N)c(N)c1`, the compound was classed as inactive (in [1]; with HGF (gene 3082); in test [2]; in test [3]; in test [4]; in test [5]). Also, the call in test [6], in test [7] and in test [9] was inactive. The AC50 in test [8] is 32.8 µM (active).

In the case of `CCCCCCCCCCCCCN1CC(C)OC(C)C1` (stereo not given), the result (in test [1]; with HGF (gene 3082); in test [2]; in test [3]; in [4]; in test [5]) was inactive. Further, the outcome in test [6], in [7], in test [8] and in [9] was inactive.

For the compound `Nc1ccc(Cl)cc1N`, the AC50 in test [1] was 34.1 µM (active); in the test with HGF (gene 3082), 33.6 µM (active); in test [2] it was 25 µM (active); in test [4], 16.1 µM (active); in test [5], 73.4 µM (active); in [6] it was 34.2 µM (active). Besides, the AC50 in [8] was 33.5 µM (active). Also, the call in test [3], in [7] and in [9] was inactive.

With `C[C@]12C=CC3=C4CCC(=O)C=C4CC[C@H]3[C@@H]1CC[C@@H]2O`, the result (in test [1]; with HGF (gene 3082); in test [3]; in [4]; in [6]; in test [7]) was inactive. Moreover, the call in [8] and in test [9] was inactive. Further, the AC50 in test [2] is 55.6 µM (active); in test [5], 9.92 µM (active).

For `Cc1ccc(N)cc1`, the compound was called inactive (in test [1]; with HGF (gene 3082); in [2]; in [3]; in test [4]; in test [5]). The compound was called inactive in test [6], in [7], in test [8] and in [9].

As for `ClC1=C(Cl)[C@]2(Cl)[C@H]3[C@H]([C@@H]4C=C[C@H]3C4)[C@@]1(Cl)C2(Cl)Cl`, the compound was classed as inactive (in test [1]; with HGF (gene 3082); in test [2]; in test [3]; in [4]; in test [5]). For the same compound, the compound was classed as inactive in [6], in [7], in test [8] and in test [9].

In the case of `Nc1ccc([N+](=O)[O-])cc1`, the outcome (in test [1]; with HGF (gene 3082); in [2]; in [3]; in [4]; in test [5]) was inactive. The result in test [6], in test [7], in [8] and in test [9] was inactive.

As for `O=C(N[C@H](c1ccccc1)[C@@H]1CN2CCC1CC2)c1c(Cl)ccc(C(F)(F)F)c1Cl`, the AC50 in test [1] was 72.8 µM (active); in [2], 46.2 µM (active); in [3], 66.6 µM (active); in test [4], 34.8 µM (active); in test [5] it was 74.8 µM (active); in [7] it was 59.7 µM (active). Also, the AC50 in test [8] was 12 µM (active); in [9], 82.4 µM (active). For the same compound, the outcome (in the test with HGF (gene 3082); in test [6]) was inactive.

On to `N#CC(Br)(Br)C(N)=O`, for which the compound was classed as inactive (in [1]; with HGF (gene 3082); in test [2]; in test [3]; in test [4]; in [5]). Further, the outcome in test [6], in test [7], in test [8] and in [9] was inactive.

For the compound `Oc1ccccc1Cl`, the call (in [1]; in the test with HGF (gene 3082); in test [2]; in test [3]; in test [4]; in [5]) was inactive. Moreover, the outcome in test [6], in [7], in [8] and in [9] was inactive.

For the compound `CCCCCCCCn1sccc1=O`, the results for the AC50 (in test [1]; with HGF (gene 3082); in test [6]) were 84.8 µM (active), 81.3 µM (active) and 99.3 µM (active), respectively. In addition, the compound was called inactive in test [2], in test [3], in [4], in [5], in test [7] and in test [8]. Also, the compound was called inactive in [9].

Regarding `c1ccc(NNc2ccccc2)cc1`, the outcome (in [1]; with HGF (gene 3082); in test [2]; in test [3]; in test [4]; in test [5]) was inactive. Besides, the compound was called inactive in test [6], in test [7], in [8] and in test [9].

Regarding `Cc1ccc([N+](=O)[O-])cc1`, the call (in test [1]; with HGF (gene 3082); in test [3]; in test [4]; in [5]; in test [6]) was inactive. Moreover, the compound was called inactive in [7], in [8] and in test [9]. For the same compound, in [2], the AC50 was 17.8 µM (active).

Regarding `CC(C)(C)C(O)(CCc1ccc(Cl)cc1)Cn1cncn1` (stereo not given), the AC50 in [1] was 72.3 µM (active); in the test with HGF (gene 3082) it was 79.1 µM (active); in [2], 50 µM (active); in test [3] it was 50 µM (active); in test [4] it was 50 µM (active). Besides, the compound was called inactive in test [5], in test [6], in test [7], in test [8] and in test [9].

`Nc1ccc(N=Nc2ccccc2)cc1`: the AC50 in [1] was 24.6 µM (active); in test [2] it was 12.8 µM (active); in test [3] it was 30.9 µM (active); in test [6], 13 µM (active); in test [8], 50 µM (active). In addition, the result (in the test with HGF (gene 3082); in [4]; in [5]; in test [7]; in [9]) was inactive.
